# Bioassay records as filed in PubChem BioAssay.
# Tau fluor cs: counter-screen for tau fibril formation inhibitors | tau K18 P301L Alexa594 fluorescence, heparin fibrillization | Potency, µM (titrated, usually from 57.7 µM), for the others: at the top dose activity change, negative = decrease | actives 0.93% (n = 280,000) | AID 1463; note: potency is the fitted concentration of half-maximal effect; nearly all actives have a fitted effect of over 55% in size
#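 Human tau K18 P301L (15 uM unlabeled, 0.24 uM Alexa 594-labeled) in 100 mM sodium acetate pH 7 with 20 uM heparin, 6 hr at 37 C. ThT 30 uM added, 1 hr ambient; Alexa 594 FP and total fluorescence read at 555/632 nm.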
# TRb SRC2 PPI: inhibitors of human thyroid hormone receptor beta-SRC2 interaction; P10828; TRbeta-SRC2 peptide binding, fluorescence polarization; receptor liganded with 1 µM T3; Potency, µM (titrated, usually from 106 µM), without a hit: at the highest dose activity change, negative = inhibition, hits mostly inhibitors; actives 0.065% (n = 280,000);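 note: potency is the fitted concentration of half-maximal effect; plate controls were bound peptide for no effect and peptide without receptor for full effect; nearly all actives have a fitted effect of over 50% in size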
#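 Each compound concentration gave % activity, normalized to unbound and bound Texas Red SRC2 controls, from polarization read after 5 hr ambient incubation with T3-loaded human TRb LBD.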
# Tau fibril ThT: tau fibrillization inhibition (ThT binding); Potency, µM (top dose mostly 57.4 µM), inactives show top-dose activity, negative = inhibition, actives largely listed as inhibitors; P10636; recombinant tau K18 P301L, heparin-induced fibrillization, ThT fluorescence; actives 2.1% (n = 270,000); note: potency is the fitted concentration of half-maximal effect; nearly all actives have a fitted effect of over 55% in size
# Target sequence (P10636 561-689 P618L limits assumed): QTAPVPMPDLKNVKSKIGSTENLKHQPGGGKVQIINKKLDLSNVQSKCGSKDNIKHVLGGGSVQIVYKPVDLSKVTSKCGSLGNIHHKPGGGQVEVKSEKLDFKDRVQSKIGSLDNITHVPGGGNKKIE
#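 Fibril formation assay: tau K18 P301L at 15 uM with trace Alexa 594 label, heparin inducer 20 uM, pH 7 sodium acetate buffer, 37 C for 6 hr; endpoint ThT signal.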
# Tau fibril FP: inhibitors of human tau fibril formation; actives 0.39% (n = 280,000); P10636; Potency, µM (series often up to 57.7 µM), without a hit: at the highest dose activity, negative = inhibition, usual class: inhibitors; K18 P301L tau heparin fibrillization, Alexa594 FP, 6 h; note: potency is the fitted concentration of half-maximal effect; nearly all actives have a fitted effect of over 55% in size
#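 Quantitative HTS format: compounds meet 15 uM recombinant K18 P301L tau and Alexa 594-tau tracer in 100 mM sodium acetate pH 7; 20 uM heparin triggers fibrillization at 37 C over 6 hr; FP gives the signal.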
# PNC assembly inh: inhibitors of perinucleolar compartment assembly; PC3M PTB-GFP, PNC prevalence imaging, 16 h; stronger effect = lower value; activity change (PNC), negative = inhibition, % at 10 µM; actives 3.1% (n = 140,000);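 active = readout at or below -70, meaning at least 70% loss of cells showing the perinucleolar compartment, a nuclear body marking cancer cells; inconclusive = readout between -30 and a set limit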;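 note: plate controls were DMSO wells for no effect and camptothecin positive control wells for full effect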
#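 Read-out is percentage of cells bearing a perinucleolar compartment, from automated 20x imaging of fixed, Hoechst-stained PC3M PTB-GFP cells. Cells were seeded 4 h, then exposed 16 h to compound (23 nl of library stock) in duplicate plates.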
# TexasRed fluor: alters Texas Red total fluorescence, flagging assay interference; TRb/SRC2 Texas Red total fluorescence interference; AID 1479; Potency, µM (top dose mostly 106 µM), without a hit: at the top dose fluorescence change, negative = quenching; actives 0.29% (n = 280,000); active = well fitted curve in either direction with a large enough effect; inconclusive = small, poorly fitted or top-dose-only effect; note: potency is the fitted concentration of half-maximal effect
#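 Human TRb ligand-binding domain at 0.6 uM with 20 nM Texas Red SRC2 peptide in Tris buffer containing 1 uM T3 and 5% DMSO, incubated with compound 5 h at ambient temperature. Total fluorescence (555/632 nm) calculated as parallel + 2 × perpendicular.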
# An asterisk follows results filed as active; ? = inconclusive; . = no result given; [ ] = dose if it differs, or a comment. Compounds with a hit are over-represented: about 4.6% of the library has one in this group of screens. Unless noted, calls come from the whole dose curve; as a rule, active = well fitted curve in the direction sought with a large enough effect; inconclusive = small, poorly fitted or top-dose-only effect, or another doubt; inactive = no such curve, though single readings can be large; an effect the other way counts as inactive or inconclusive. Unless noted, % is set by controls: 0 for no effect and ±100 for the full control effect.
SMILES,Tau fluor cs,TRb SRC2 PPI,Tau fibril ThT,Tau fibril FP,PNC assembly inh,TexasRed fluor
O=C(N1CCCCCC1)n1c(Cc2ccccc2)nc2ccccc21,-8%,1%,-5%,-8%,-119*,1%
CCC(=O)NC(c1ccccc1OC)c1ccc2cccnc2c1O (stereo not given),2%,0%,2%,11%,-100*,-1%
O=C(/C=C/c1ccc(-c2ccccc2[N+](=O)[O-])o1)c1ccccc1,?,2%,18µM*,5%,53,4%
OCc1ccccn1,.,9%,.,.,.,1%
CC(C)NC(=O)Nc1cccs1,-6%,-7%,-9%,4%,-100*,2%
Cc1ccc(/C=C2/SC(=O)NC2=S)o1,?,-25%,4.5µM*,10µM*,.,-12%
Nc1[nH]n(-c2ccccc2)c(=O)c1N=Nc1ccccc1,5µM*[quencher],-2%,2.5µM*,12%,.,-7%
COc1cccc(-c2cc(C(=O)N3CCc4ccccc4C3)no2)c1,-14%,-1%,-23%,-5%,?,-3%
O=C(NO)c1ccccc1C(F)(F)F,-4%,3%,5%,-7%,.,-1%
CCCc1nccn1S(=O)(=O)c1cc(Br)ccc1OC,-9%,6%,-3%,-7%,.,-3%
Cc1ccccc1-n1c(-c2ccco2)n[nH]c1=S,6%,6%,7%,-8%,-114*,-2%
CCOC(=O)C1=C(C)Nc2nnnn2C1c1c[nH]c2ccccc12 (stereo not given),-13%,0%,-6%,-1%,1,-4%
O=C1CCCC(O)=C1N=Nc1c(Cl)cc(C(F)(F)F)cc1Cl,-17%,1.4µM*,?,-1%,.,28µM*[fluorescent]
O=C(OCC(=O)N1CCCc2ccccc21)C1CCN(S(=O)(=O)c2cccs2)CC1,-9%,-2%,-14%,11%,-13,0%
Cc1cc(NS(=O)(=O)c2ccc(NC(=O)C(CC(C)C)N3C(=O)c4ccccc4C3=O)cc2)nc(C)n1 (stereo not given),-11%,2%,-9%,-6%,10,2%
Nc1nc(N)c(N=Nc2ccc(Cl)cc2)c(=O)[nH]1,-2%,-4%,?,8%,.,-2%
CCOc1ccc(CNS(=O)(=O)c2ccc3[nH]c4c(c3c2)CCCC4)cc1OC,?,5%,-24%,5%,.,-17%
Cc1cc(C2N=C(N)Nc3nc4ccccc4n32)c(C)n1-c1ccccc1Cl (stereo not given),7%,-4%,-2%,-3%,-99*,1%
CCOc1ccc(-c2nc(SCC(=O)Nc3ccc4c(c3)OCO4)c(-c3ccc(F)cc3)[nH]2)cc1,?,2%,?,2%,.,-5%
O=C(Nc1ccc(F)cc1)Nc1ccccc1NS(=O)(=O)c1cccs1,?,0%,-10%,-11%,39,1%
Cc1cccnc1NC(=O)CCNS(=O)(=O)c1ccc2c(c1)c(=O)n(C)c(=O)n2C,-1%,0%,-2%,0%,.,2%
Cc1ccnc2nc(C(=O)OCCOc3cccc(Br)c3)nn12,-3%,2%,-10%,-1%,-9,-6%
O=C(Cn1c(=O)oc2ccccc21)N1CCCCC1,-5%,11%,1%,5%,-5,4%
CCOC(=O)C1=C(CN2CCN(c3ccc(OC)cc3)CC2)NC(=O)NC1c1ccc(OC)cc1 (stereo not given),-14%,-20%,-15%,2%,.,100µM*[quencher]
Cc1cc(N)ccc1N1CCCC1,?,40µM*,7.1µM*,13µM*,26,45µM*[fluorescent]
Cc1nn(-c2ccccc2)c(OC(=O)c2cccs2)c1S(=O)(=O)c1ccccc1,2%,3%,-15%,2%,27,2%
